Where “and” joins values, the source holds several entries; their conditions need not be identical. Identical values can stand only once. Compounds without any hit were thinned out: in the full panel of roughly 83,000, 20% have a hit.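 In brief: 96-well plates, 48 h treatment, single concentration, percent growth endpoint.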 Calls of active or inactive are those of the source. The calls were made as follows: active = growth percent below 10; inactive = the rest.
Legend:
Test in all cases: NCI-60 one-dose screen, 48 h (100 = growth as untreated, 0 = no growth, -100 = all killed)
Details in all cases: 10 µM unless noted
[1] = system: SR leukemia
[2] = system: RPMI-8226 leukemia
[3] = system: OVCAR-8 ovarian
[4] = system: OVCAR-5 ovarian
[5] = system: OVCAR-4 ovarian
[6] = system: SK-OV-3 ovarian
[7] = system: IGROV1 ovarian
[8] = system: OVCAR-3 ovarian
[9] = system: HS 578T breast
[10] = system: NCI/ADR-RES ovarian

Measured: growth

COC1=CC(c2ccc[nH]2)=N/C1=C\c1[nH]c(C)c(C(=O)Oc2ccccc2)c1C
active: [1] 6.67% | [2] -13.4% | [3] -13.8% | [4] -41.5% | [5] -48.8% | [6] 1.25% | [7] -35.4% | [8] -39.7% | [9] -27.5% | [10] -3.96%

COc1ccc(Cn2cc(C(=O)Nc3cccnc3Nc3ccccc3)nn2)cc1
inactive: [1] 94.9% | [2] 96.3% | [3] 101% | [4] 107% | [5] 95% | [6] 112% | [7] 102% | [8] 118% | [9] 94.1% | [10] 89.8%

Cc1ccc(Cl)cc1N1CCN(C(=O)[C@@H]2C[C@@H]2c2ccc(F)cc2)CC1
inactive: [1] 80.4% | [2] 62.9% | [3] 90.5% | [4] 94.4% | [5] 85.9% | [6] 90.3% | [7] 71.1% | [8] 95.3% | [9] 90.9% | [10] 89.7%

COc1cc(Cl)cc(-c2nn(C(=O)NS(=O)(=O)c3ccc(Cl)cc3)cc2-c2ccncc2)c1
inactive: [1] 80.5% | [2] 77.2% | [3] 27.5% | [4] 87.4% | [5] 16.5% | [6] 84.7% | [7] 82.6% | [8] 98.3% | [9] 73.3% | [10] 84.1%

ON=C1CCCCCCCC1
inactive: [1] 90.9% and 97.5% | [2] 103% and 102% | [3] 102% and 107% | [4] 103% and 105% | [5] 115% and 113% | [6] 100% and 103% | [7] 113% and 111% | [8] 111% | [9] 107% and 108% | [10] 103% and 105%

O=C1/C(=C/c2ccc(-c3ccccc3C(F)(F)F)o2)SC(=S)N1CCc1ccc(O)cc1
inactive: [1] 14.2% | [2] 69.8% | [3] 57.6% | [4] 77.4% | [5] 44.8% | [6] 64% | [7] 12.5% | [8] 43.4% | [9] 47.7% | [10] 43.9%

c1cc(NCCCCN2CCOCC2)c2ccc3c(ccc4c(NCCN5CCOCC5)ccnc43)c2n1
inactive: [2] 98.2% | [3] 79.2% | [4] 111% | [5] 91.5% | [6] 101% | [7] 65.6% | [8] 105% | [9] 88.6% | [10] 88.1%
active: [1] -7.92%

COc1ccccc1/C=C1\COc2ccc(O)cc2C1=O
active: [2] 4.74%
inactive: [1] 11.5% | [3] 49.4% | [4] 103% | [5] 81.2% | [6] 99.1% | [7] 84.7% | [8] 76.2% | [9] 83.5% | [10] 38.1%

Clc1ccc2c(c1)N(c1ncnc3ccc(-c4cnc5[nH]ccc5c4)cc13)CC2
active: [1] 1.86% | [5] 0.279% | [7] -24% | [9] 1.12%
inactive: [2] 26% | [3] 27.9% | [4] 39.1% | [6] 28.3% | [8] 21.5% | [10] 33.3%

COc1ccc2c(c1)oc1c(C)c3c(c(C)c12)C(=O)N(Nc1ccccc1)C3=O
inactive: [1] 104% | [2] 112% | [3] 104% | [4] 92% | [5] 100% | [6] 92% | [7] 102% | [8] 105% | [9] 105% | [10] 112%

O=C(Nc1ccc(Cl)c(Cl)c1)Nc1ccc(Cl)c(Cl)c1
-87% (active) and 29.5% (inactive): [6]
-16.6% (active) and 28.9% (inactive): [1]
-45% (active) and 48.8% (inactive): [9]
-78.7% (active) and 23.2% (inactive): [3]
-85.3% (active) and 41.8% (inactive): [4]
-36.5% (active) and 10.6% (inactive): [2]
active: [5] -86.4% | [7] -86.4% and 4.75% | [8] -95.3% and 6.41%
-54.9% (active) and 14.6% (inactive): [10]

CCN(CC)CC#CCOC(=O)[C@]1(C)CCC[C@]2(C)c3ccc(C(C)C)cc3CC[C@@H]12
inactive: [1] 79.3% | [2] 21.3% | [3] 94.2% | [4] 93.5% | [5] 71.3% | [6] 89.2% | [7] 86.2% | [9] 90.2% | [10] 84.5%

O=C1/C(=C/c2ccc(-c3cccc(C(F)(F)F)c3)o2)SC(=S)N1CCc1ccc(O)cc1
inactive: [1] 32.5% | [2] 68.3% | [3] 15.2% | [4] 82.7% | [5] 48.5% | [6] 85.4% | [7] 48.8% | [9] 69.4% | [10] 81.7%

NNCCc1ccccc1
inactive: [1] 106% and 104% | [2] 95.3% and 110% | [3] 116% and 96.7% | [4] 93.1% | [5] 101% and 96.9% | [6] 108% and 94.9% | [7] 97.2% | [9] 116% and 94.1% | [10] 104% and 91.4%

N#Cc1c(-c2cccc(F)c2)cc(-c2cccnc2)[nH]c1=O
inactive: [1] 91.3% | [2] 98.8% | [3] 100% | [4] 98.9% | [5] 113% | [6] 99.6% | [7] 110% | [9] 104% | [10] 105%

CCOC(=O)C1=C(C)N=C2SC=C(c3ccc(F)cc3)N2[C@H]1c1cn(-c2ccccc2)nc1-c1ccc(Cl)cc1
inactive: [1] 88% | [2] 88.4% | [3] 92% | [4] 91.9% | [5] 102% | [6] 87.8% | [7] 96.7% | [9] 101% | [10] 105%

O=C(NCc1ccc(Cn2c(=O)sn(-c3ccc(Cl)cc3)c2=O)cc1)OCc1ccc2c(Cl)cc(Cl)c(O)c2n1
active: [10] 6.82%
inactive: [1] 51.9% | [2] 46.8% | [3] 38.1% | [4] 74.9% | [5] 67.3% | [6] 76% | [7] 49.2% | [9] 69.7%

CCOC(=O)c1c(-c2ccc(OC)cc2)c(C#N)c2c(C#N)c(N)nn2c1N
active: [1] 0.886%
inactive: [2] 13.8% | [3] 43.9% | [4] 70.1% | [5] 68.1% | [6] 45.8% | [7] 24.6% | [9] 27.7% | [10] 17.8%

Cc1ccc(/C=C/c2c(C(=O)/C=C/c3ccccc3)c(C)nc3ccccc23)cc1
inactive: [1] 12.7% | [5] 39.9% | [6] 70.1% | [7] 11.3% | [9] 35.6%
active: [2] -7.87% | [3] 1.99% | [4] 1.05% | [10] 8.38%

Cc1nc2cccc(NCCCCC(=O)NO)c2c(=O)n1-c1ccccc1
inactive: [1] 29.4% | [2] 36.1% | [3] 39.5% | [4] 31.1% | [5] 68.7% | [6] 50.8% | [7] 58.2% | [8] 68.1% | [9] 55.2% | [10] 75.3%

FC(F)(F)Sc1ccc(/C=C/c2cc(/C=C/c3ccc(SC(F)(F)F)cc3)n(-c3ccccc3)n2)cc1
inactive: [1] 91.4% | [2] 93.9% | [3] 95.1% | [4] 110% | [5] 92.3% | [6] 88.1% | [7] 99.9% | [9] 98.8% | [10] 98.5%

CON1CCC[C@]2(C)[C@H]3CC[C@@H]4[C@H]5[C@@H](O)C(C)(C)CC[C@]5(CO)CC[C@@]4(C)[C@]3(C)CC[C@H]2C1(C)C
inactive: [1] 88.4% | [2] 89.1% | [3] 95.2% | [4] 102% | [5] 100% | [6] 90.1% | [7] 103% | [9] 108% | [10] 111%

Cc1c(O)c(O)cc2c3c(oc12)CC(c1ccc2c(c1)OCO2)CC3=O (stereo not given)
inactive: [1] 75.6% | [2] 87.5% | [3] 94.8% | [4] 113% | [5] 89.4% | [6] 85.4% | [7] 38.6% | [8] 86.4% | [9] 92.2% | [10] 90.3%
